# Records with an inconclusive call do not appear. A call without a number means that no potency is given here. The source made the active and inactive calls. Calls follow the shape of the dose curve; as a rule, active = well fitted curve in the direction sought with a large enough effect in the repeat runs; inconclusive = weak or mixed curves; inactive = no such curve, though single readings can be large; an effect the other way counts as inactive or inconclusive.
# Assay: A CellTox Green Cytotoxicity Assay to monitor cytotoxicity in HEK293 cells - 40 hour (AID 1224871); also: nearly all actives have a fitted effect of over 45% in size
# Details: CellTox Green fluorescence; series mostly up to 76.8 µM
# Procedure, shortened: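 Fluorescence intensity, read at 0, 8, 16, 24, 32 and 40 h of compound treatment, reflected dye binding to DNA of dead HEK293 cells; compounds (23 nL, DMSO) were added 5 h after plating cells with reagent.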
# Potency is read from the fitted curve at half-maximal effect.
SMILES,Potency,cytotoxicity increase
N=c1ccn2c(n1)O[C@H]1[C@H](O)[C@@H](CO)O[C@H]12,inactive,
CC(C)Cc1ccc(C(C)C(=O)OCc2ccccn2)cc1 (stereo not drawn),inactive,
CC1=CC=C(C(C)C)CC1,inactive,
CN1CCN(C(c2ccccc2)c2ccccc2)CC1,inactive,
C/C(=C(\CCOP(=O)(O)O)SC(=O)c1ccccc1)N(C=O)Cc1cnc(C)nc1N,,-7.37% [at 6.97 µM] (inactive)
C=C(C)C(=O)OCCOCC,inactive,
NS(=O)(=O)c1ccc(N2CCCCS2(=O)=O)cc1,inactive,
O=C(O)c1ccc(-n2nc(-c3ccccc3O)nc2-c2ccccc2O)cc1,inactive,
CCOc1ccc(O)cc1,inactive,
CC(=O)c1ccc2c(c1)N(CCCN(C)C)c1ccccc1S2,inactive,
CCCn1cnc2c1c(=O)n(CCCCC(C)=O)c(=O)n2C,inactive,
CCCC(=O)Nc1ccc(O)c(C(C)=O)c1,inactive,
CC(C)CC(=O)C1C(=O)c2ccccc2C1=O,inactive,
CN(C)c1ccc(CCO)cc1,inactive,
CCN(CC)CCOC(=O)C(c1ccccc1)C1CCCCC1 (stereo not drawn),21.3 µM (active),
Cc1ccc(C(=O)Oc2ccc(C(O)CNC(C)(C)C)cc2OC(=O)c2ccc(C)cc2)cc1 (stereo not drawn),23.9 µM (active),
Cc1[nH]c(C)c(Cl)c(=O)c1Cl,,-3.34% [at 15.8 µM] (inactive)
C/C=C/C=C/CO,inactive,
COc1cc(Cl)c(OC)cc1N,inactive,
Nc1c(CC(=O)O)cccc1C(=O)c1ccc(Br)cc1,inactive,
CCCCCCCCCc1ccc(OCCOCCO)cc1,13 µM (active),
Brc1c2ccccc2c(Br)c2ccccc12,,-0.912% [at 6.97 µM] (inactive)
Brc1c2ccccc2cc2ccccc12,inactive,
Cc1ccc(N=Nc2c(O)c(C(=O)O)cc3ccccc23)c(S(=O)(=O)O)c1,inactive,
CCCCC(CC)COC(=O)COc1ccc(Cl)cc1Cl (stereo not drawn),inactive,
O=C(CS)Nc1ccccc1,inactive,
O=C(O)c1ccccc1Cl,inactive,
CC(=O)OC[C@H]1O[C@@H](n2ncc(=O)[nH]c2=O)[C@H](OC(C)=O)[C@@H]1OC(C)=O,inactive,

# Assay: qHTS RealTime-Glo MT Cell Viability Assay in HEK293 cells - 16 hour (AID 1224872); also: nearly all actives have a fitted effect of over 50% in size; as to activity change, negative = cytotoxicity: top concentration of the series differs between compounds
# Details: RealTime-Glo luminescence; series mostly up to 76.8 µM
# Procedure, shortened: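 HEK293 cells seeded with NanoLuc/prosubstrate reagent, rested 5 h at 37 C, then dosed and kept at 37 C up to 40 h. Nonlytic real-time luminescence from viable cells read at 0, 8, 16, 24, 32 and 40 h.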
SMILES,Potency,"activity change, negative = cytotoxicity"
CC1=CC=C(C(C)C)CC1,inactive,
CN1CCN(C(c2ccccc2)c2ccccc2)CC1,inactive,
C/C(=C(\CCOP(=O)(O)O)SC(=O)c1ccccc1)N(C=O)Cc1cnc(C)nc1N,,2.81% [at 6.97 µM] (inactive)
C=C(C)C(=O)OCCOCC,inactive,
C[N+]1(C)CCC(OC(=O)C(O)(c2ccccc2)C2CCCC2)C1 (stereo not drawn),inactive,
NS(=O)(=O)c1ccc(N2CCCCS2(=O)=O)cc1,inactive,
O=C(O)c1ccc(-n2nc(-c3ccccc3O)nc2-c2ccccc2O)cc1,inactive,
CN(Cc1ccc(C(C)(C)C)cc1)Cc1cccc2ccccc12,inactive,
CC(=O)c1ccc2c(c1)N(CCCN(C)C)c1ccccc1S2,inactive,
CCCn1cnc2c1c(=O)n(CCCCC(C)=O)c(=O)n2C,inactive,
CCCC(=O)Nc1ccc(O)c(C(C)=O)c1,inactive,
CC(C)CC(=O)C1C(=O)c2ccccc2C1=O,inactive,
CCCCCCCCCCCCCCCCCCOS(=O)(=O)O,inactive,
Cc1[nH]c(C)c(Cl)c(=O)c1Cl,,-23.6% [at 15.8 µM] (inactive)
C/C=C/C=C/CO,inactive,
COc1cc(Cl)c(OC)cc1N,inactive,
Nc1c(CC(=O)O)cccc1C(=O)c1ccc(Br)cc1,inactive,
CCCCCCCCCc1ccc(OCCOCCO)cc1,1.45 µM (active),
Brc1c2ccccc2c(Br)c2ccccc12,,0.583% [at 6.97 µM] (inactive)
Cc1ccc(N=Nc2c(O)c(C(=O)O)cc3ccccc23)c(S(=O)(=O)O)c1,inactive,
CCCCC(CC)COC(=O)COc1ccc(Cl)cc1Cl (stereo not drawn),inactive,
O=C(CS)Nc1ccccc1,inactive,
O=C(O)c1ccccc1Cl,inactive,
CC(=O)OC[C@H]1O[C@@H](n2ncc(=O)[nH]c2=O)[C@H](OC(C)=O)[C@@H]1OC(C)=O,inactive,
Clc1ccc2c(c1)CCc1cccnc1C2=C1CCNCC1,inactive,

# Source: PubChem BioAssay (Tox21)
